Assay outcomes as filed in PubChem BioAssay.
Sfp inh = inhibitors of Bacillus subtilis Sfp phosphopantetheinyl transferase | Biochemical Sfp PPTase activity, qHTS | Potency, µM, actives largely listed as inhibitors | actives 3.5% (n = 310,000) | AID 1490;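 note: the enzyme is Sfp with the accession as filed and its product quenches rhodamine fluorescence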
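With Hepes-Na pH 7.6 buffer containing 10 mM MgCl2, Sfp (15 nM) modified BHQ-2-YbbR (12.5 uM) using rhodamine-CoA (5 uM). Two reads 30 minutes apart at 525/598 nm yielded each well's rate.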
JMJD2A Tudor inh = inhibitors of human JMJD2A Tudor domain; O75164; AlphaScreen JMJD2A-Tudor / H3K4me3 peptide binding; Potency, µM (titrated, usually from 114 µM), most hits filed as inhibitors; actives 4.4% (n = 390,000); note: nearly all actives have a fitted effect of over 50% in size
G9a inh = G9a (human) methyltransferase inhibition; Q96KQ7; G9a H3K9 monomethylation, AlphaScreen, 2 h; Potency, µM (series often up to 102 µM), hits mostly inhibitors; actives 8.8% (n = 350,000); note: nearly all actives have a fitted effect of over 75% in size
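Readings reflect AlphaScreen signal from monomethyl-H3K9 antibody detection. HMT at 20 nM; substrate b-H3K9 500 nM; cofactor SAM 20 uM; 2 h RT reaction; compounds tested as titrations in qHTS with 15 min preincubation.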
HP1b binding inh = inhibitors of HP1-beta chromodomain binding to methylated histone tails; P83916; AlphaScreen HP1-beta / biotin-H3K9me3 peptide binding; Potency, µM (titrated, usually from 114 µM), hits mostly inhibitors; actives 0.56% (n = 390,000); note: nearly all actives have a fitted effect of over 70% in size
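HP1-beta protein (50 nM final) preincubated 30 min at room temperature with biotinylated H3(1-18)K9me3 peptide (50 nM) in PBS pH 7.4, 0.01% Tween-20, then compound added for 30 min. AlphaScreen streptavidin donor/nickel chelate acceptor beads (10 ug/mL final), 30 min dark, luminescence read.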
BAZ2B block = inhibitors of human BAZ2B bromodomain | Q9UIF8 | AlphaScreen BAZ2B-H3K14Ac peptide displacement | Potency, µM (doses to about 114 µM), hits mostly inhibitors | actives 4.4% (n = 360,000); note: nearly all actives have a fitted effect of over 60% in size
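Multi-concentration screen (max 110 uM) measuring displacement of acetylated histone H3 peptide from BAZ2B by AlphaScreen, using 50 nM protein, 50 nM peptide and 10 ug/mL streptavidin donor plus Ni-chelate acceptor beads.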
Large screens that a line does not name were inactive. A selection: hits, their analogues and other compounds. The true share with any hit is near 12%. Calls come from the whole dose curve; as a rule, active = well fitted curve in the direction sought with a large enough effect; inconclusive = small, poorly fitted or top-dose-only effect, or another doubt; inactive = no such curve, though single readings can be large; an effect the other way counts as inactive or inconclusive.

O=C(O)c1cc(-c2cccs2)nn1-c1ccc(F)cc1	G9a inh 44.7µM, BAZ2B block inconclusive
C=C(C)C(O)/C=C/c1ccc(C(F)(F)F)cc1 (stereo unspecified)	none (no result: JMJD2A Tudor inh, G9a inh, HP1b binding inh, BAZ2B block)
COc1ccc(CNc2ccnc(-c3ccc4c(c3)OCO4)n2)c(OC)c1	Sfp inh 45µM (no result: JMJD2A Tudor inh, HP1b binding inh, BAZ2B block)
CCc1ccccc1NC(=O)C1CCCC1	none (no result: Sfp inh, G9a inh, BAZ2B block)
CCOC(=O)OCC1OC(C#Cc2ccc(F)cc2F)C=CC1OC(=O)OCC (stereo unspecified)	none (no result: JMJD2A Tudor inh, G9a inh, HP1b binding inh, BAZ2B block)
Cc1ccc(NC(=O)CN(CCc2ccccc2)S(C)(=O)=O)cc1	none (no result: G9a inh)
O=C(O)c1ccc(COc2ccc(CO)cc2Cl)cc1	none
Cc1ccccc1OCCC(=O)Nc1ccc(N2CCOCC2)cc1N1CCOCC1	G9a inh 45µM (no result: Sfp inh)
Cc1ccc(N2CC(C(=O)N(C)CC(=O)Nc3ccc(Cl)c(C(F)(F)F)c3)CC2=O)cc1 (stereo unspecified)	none (no result: Sfp inh)
CCOC(=O)C1=C(C)OC(N)=C(C#N)C1c1cc2ccccc2nc1N1CCCCC1 (stereo unspecified)	G9a inh 11.2µM
COc1cccc(N(C(=O)Cn2nnc(-c3ccc(C)o3)n2)C(C(=O)NC(C)(C)C)c2cccs2)c1 (stereo unspecified)	none
NS(=O)(=O)c1ccc(NC(=O)CSc2nnc(NC3CC3)s2)cc1	JMJD2A Tudor inh inconclusive, G9a inh 44.7µM, HP1b binding inh inconclusive, BAZ2B block inconclusive (no result: Sfp inh)
CCOC(=O)C1CCN(S(=O)(=O)c2ccc3c4c2CC(=O)N4CC(C)S3)CC1 (stereo unspecified)	G9a inh 35µM
COc1cc(OC)c(OC)cc1CN1CCN(c2ccccc2OC)CC1	JMJD2A Tudor inh 3.16µM, G9a inh inconclusive, HP1b binding inh inconclusive, BAZ2B block inconclusive
CCOC(=O)CN1CC23C=CC(O2)C(C(=O)NCc2ccc(C)cc2)C3C1=O (stereo unspecified)	G9a inh 35µM
Cc1ccc(C(=O)OCC(=O)NCCNC(=O)COC(=O)c2ccc(C)o2)o1	G9a inh 56.2µM (no result: Sfp inh)
Cc1cccc(-c2nc(SCC(=O)NCC3CCCO3)c3c(=O)n(C)c(=O)n(C)c3n2)c1 (stereo unspecified)	none (no result: Sfp inh)
O[C@@H]1COC(Nc2ccc(N=Nc3ccccc3)cc2)C[C@@H]1O (stereo partly specified)	JMJD2A Tudor inh inconclusive, G9a inh 45µM, HP1b binding inh inconclusive, BAZ2B block inconclusive
c1ccc2c(c1)ncn2Cc1nnc2sc(-c3ccncc3)nn12	Sfp inh 16µM, JMJD2A Tudor inh inconclusive, G9a inh inconclusive
CCCCN(C)C(=O)c1ccc2c(c1)S(=O)(=O)c1ccccc1C2=O	none
CC(C)N(C)CCOC(=O)c1ccccc1Br	JMJD2A Tudor inh 50µM
COC(=O)c1ccc(/C=N/N2CCN(Cc3ccccc3Cl)CC2)cc1	JMJD2A Tudor inh 8.9µM
Nc1[nH][nH]c(=O)c1N=Nc1cccc(Cl)c1	JMJD2A Tudor inh inconclusive, G9a inh inconclusive, BAZ2B block inconclusive
O=S(=O)(O)c1cccnc1SCc1ccccc1	none (no result: Sfp inh, G9a inh, BAZ2B block)
CC(=O)OC[C@H]1O[C@@H](O/N=C(\C)CCN2CCc3nc(-c4ccccc4)c(-c4ccccc4)cc3C2)[C@H](OC(C)=O)[C@@H](OC(C)=O)[C@H]1OC(C)=O	none (no result: JMJD2A Tudor inh, G9a inh, HP1b binding inh, BAZ2B block)
COc1cc(/C=N/NC(=S)NCCc2ccccc2)cc(OC)c1OC	JMJD2A Tudor inh inconclusive
CCOc1ccccc1NC(=O)C(=O)/C=C(\O)c1cc(OC)ccc1OC	JMJD2A Tudor inh 20µM, G9a inh inconclusive
CC(=O)c1ccc(NC(=O)/C(=C\c2ccco2)NC(=O)c2ccco2)cc1	G9a inh 50µM
CCN(c1ccccc1)S(=O)(=O)c1ccc(Cl)c(NC(=O)CN2CCCCCC2)c1	Sfp inh 56.2µM, JMJD2A Tudor inh 0.708µM, HP1b binding inh 22.4µM, BAZ2B block 50.1µM
O=C(CSc1nnc(-c2cc3ccccc3cc2O)n1Cc1ccco1)N1CCc2ccccc2C1	Sfp inh 45µM, G9a inh inconclusive
COc1ccc(NC(=O)NNC(=O)CCc2ccc(O)c(O)c2)cc1OC	JMJD2A Tudor inh 28µM, HP1b binding inh inconclusive
Nc1nc2n[nH]nc2c(=O)[nH]1	none (no result: BAZ2B block)
Cc1ccc(S(=O)(=O)CNC(=O)c2ccccc2)cc1	G9a inh inconclusive
CCCS(=O)(=O)c1ncc(Cl)c(C(=O)N(Cc2ccccc2)Cc2ccco2)n1	G9a inh inconclusive (no result: Sfp inh)
O=C(CNc1cccc2ccccc12)N/N=C/c1ccccn1	G9a inh inconclusive
